Growth data for 38 compounds are collected here from PubChem BioAssay (NCI).

Compounds without any hit were thinned out: in the full panel of roughly 83,000, 20% have a hit.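 Plates (96-well) were seeded with cells, treated with compound at one concentration, and incubated for 48 hours before percent growth was determined.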 Unmarked numbers belong to inactive results. The source made the active and inactive calls. The calls were made as follows: active = growth percent below 10; inactive = the rest.

For this experiment, the system named is HT29 colon. The experiment in a line: NCI-60 one-dose screen, 48 h (100 = growth as untreated, 0 = no growth, -100 = all killed). The note with it: 10 µM unless noted.
For the compound `O=C(O)CSCC(=O)Nc1cc(C(F)(F)F)ccc1Cl`, the growth is 104%.

Regarding `N=C(N)c1nn(C2OC(CO)C(O)C2O)c2nc[nH]c(=O)c12` (stereo not drawn), the growth is 11.7%.

Turning to `CC(C)C(=O)OCCOc1ccc(C(C)(C)C)cc1`, the growth was 93.1%.

`OCCNc1ccccc1`: the growth is 104%.

With `C/C(=N\Nc1ccc([N+](=O)[O-])cc1[N+](=O)[O-])c1ccc(Br)cc1`, the growth is 92.2%.

Regarding `O=C(Oc1ccccc1Cl)c1ccc(Cl)cc1Cl`, the growth is 105%.

Consider `C=C(C)COc1ccc(C(C)(C)C)cc1`, for which the growth was 99.2%.

In the case of `CCC(C)c1c(N)n(S(=O)(=O)c2ccc(C)cc2)oc1=O` (stereo not drawn), the growth is 93.5%.

On to `Nc1ccn(C2CC(N)C(CO)O2)c(=O)n1` (stereo not drawn), for which the growth is 81.3%.

For `CN(CCCN(C)CCC1CCCCC1)CCC1CCCCC1`, the growth was 3.68% (active).

Regarding `O=S(Cc1ccccc1)/C(=C/NC(=S)Nc1cc(Cl)ccc1Cl)c1ccccc1` (stereo not drawn), the growth is 97.4%.

Consider `Cc1c(Cl)cccc1N=C=S`, for which the growth was 104%.

Regarding `CCCC1OC(c2ccco2)OCC1CC` (stereo not drawn), the growth was 103%.

As to `CN1CCCN(C(c2ccccc2)c2ccc(Br)cc2)CC1` (stereo not drawn), the growth was 39.1%.

On to `OCCOc1ccc(-c2cc(-c3ccccn3)nc(-c3ccccn3)c2)cc1`, for which the growth was 4.07% (active).

On to `O=C(Nc1cccc(Cl)c1)c1ccc(Cl)cc1Cl`, for which the growth was 86.5%.

For `CC(=O)Oc1c(Cl)cccc1-c1ccccc1`, the growth was 98.1%.

Regarding `C/C=C/C1OCC(CC)C(CCC)O1` (stereo not drawn), the growth was 105%.

Turning to `COc1cccc(C(=O)O)c1OC`, the growth is 96.8%.

With `CC(C)C1CCC(C)C(O)C1` (stereo not drawn), the growth is 105%.

With `COc1cc(CC#N)c([N+](=O)[O-])cc1OC`, the growth is 108%.

As for `CCCNS(=O)(=O)c1ccc(Cl)cc1`, the growth was 101%.

As to `CCOC(=O)/C(C)=C\c1ccc(OC)c(OC)c1`, the growth is 106%.

Take `O=C(NCc1ccccc1)c1cccc([N+](=O)[O-])c1`: the growth is 97.8%.

On to `OCCc1ccc(Cl)cc1`, for which the growth was 99.9%.

`C/C(=N\O)c1ccccn1`: the growth was 97.3%.

For `CC1(C)OC(=O)CC1=O`, the growth is 93.5%.

On to `O=C1C=Cc2ccccc2/C1=C/c1[nH]c(=O)[nH]c1O`, for which the growth is 37.7%.

`Nc1ncnc2c1ncn2C1OC(CO)C2OC21` (stereo not drawn): the growth was 101%.

Consider `C=CCS(C)(=O)=O`, for which the growth was 97.1%.

Regarding `Cc1ccc(C2CCCCC2)cc1Br`, the growth is 95.8%.

As to `Cc1ccc2[nH]c3ccccc3c2c1`, the growth was 102%.

For `Cc1ccc(/C=N/NC(N)=S)s1`, the growth was 110%.

`O=S(=O)(O)c1cccnc1`: the growth is 117%.

Turning to `O=C(O)c1ccccc1Cc1ccc2c(c1)CCCC2`, the growth is 107%.

On to `Nc1cc(F)ccc1[N+](=O)[O-]`, for which the growth was 109%.

Regarding `CCOc1ccc(C(=O)O)cc1`, the growth was 103%.

As to `CCCCOC(=O)c1ccccc1O`, the growth is 111%.
